Results reported in PubChem BioAssay (NCATS).
Results filed as inconclusive are left out. The source made the active and inactive calls. Unless noted, calls come from the whole dose curve; as a rule, active = well fitted curve in the direction sought with a large enough effect; inconclusive = small, poorly fitted or top-dose-only effect, or another doubt; inactive = no such curve, though single readings can be large; an effect the other way counts as inactive or inconclusive.

Assays:
[1] = P-glycoprotein substrates identified in KB-8-5-11 adenocarcinoma cell line, qHTS therapeutic library screen (AID 1346987); note: nearly all actives have a fitted effect of over 65% in size; note: potency is the fitted concentration of half-maximal effect
Outline: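 Steps: plate 500 KB-8-5-11 cells/well in DMEM + 10% FCS (colchicine removed); pin compounds in dose-response; incubate 72 h, 37 degree C, 5% CO2; add CellTiter-Glo, 5 min; read luminescence.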

[2] = system: Zika virus NS2B-NS3 protease (unlinked complex); test: Primary screen GU Rhodamine qHTS for Zika virus inhibitors: Unlinked NS2B-NS3 protease assay (AID 1347159); note: nearly all actives have a fitted effect of over 60% in size; note: potency is the fitted concentration of half-maximal effect
Outline: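 Noncovalent NS2B hydrophilic domain/NS3 protease complex (25 nM final) in 10 mM Tris-HCl pH 8.0, 0.01% Tween 20, preincubated 15 min with compounds (up to 114 microM), then 1.5 microM Rhodamine110 substrate. Fluorescence change over 15 min fitted to 4-parameter Hill.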

[3] = system: Zika virus NS2B-NS3 protease (linked construct); test: Primary screen NINDS Rhodamine qHTS for Zika virus inhibitors (AID 1347160); note: nearly all actives have a fitted effect of over 55% in size
Outline: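 Purified NS2B-NS3 protease with the NS2B hydrophilic domain joined by a flexible linker (25 nM) in 10 mM Tris-HCl pH 8.0, 0.01% Tween 20, preincubated 15 min at RT with compound; Rhodamine110 peptide substrate 1.5 µM; fluorescence change over 15 min; 4-parameter Hill fit.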

[4] = Primary qHTS for inhibitors of nuclear receptor binding SET domain protein 2 (NSD2) in an RCH-ACV wild type WT cells (2C) (AID 1645877); note: nearly all actives have a fitted effect of over 70% in size; note: potency is the fitted concentration of half-maximal effect
[5] = target: Glutathione peroxidase 1 (Homo sapiens) (UniProt P07203); test: Primary qHTS Assay for Inhibitors of Recombinant Selenoprotein Glutathione Peroxidase 1 (GPX1) (AID 1845191); note: nearly all actives have a fitted effect of over 65% in size
Sequence of Glutathione peroxidase 1 (Homo sapiens) (P07203 whole entry, looked up): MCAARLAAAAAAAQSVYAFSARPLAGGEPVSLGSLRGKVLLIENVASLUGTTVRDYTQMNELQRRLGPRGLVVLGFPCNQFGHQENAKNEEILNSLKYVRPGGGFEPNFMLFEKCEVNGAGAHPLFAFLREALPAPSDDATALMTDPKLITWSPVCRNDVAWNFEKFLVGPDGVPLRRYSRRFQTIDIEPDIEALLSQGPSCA
Outline: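 Recombinant GPX1 (10 nM final) was preincubated with compound for 30 min at room temperature, then reacted with 1 mM GSH, 0.5 mM CHP, 0.5 mM NADPH and 100 nM glutathione reductase; NADPH fluorescence (340/450 nm) was read at 0 and 15 min.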

[6] = system: HeLa; test: Primary qHTS to identify gynecologic anti-cancer compounds using libraries of approved drugs and bioactive compounds (AID 1345084); conditions: Gynecologic cancer cell panel viability, ATPlite luminescence, 48 h; series mostly up to 57.5 µM; note: nearly all actives have a fitted effect of over 55% in size; note: potency is the fitted concentration of half-maximal effect
Outline: (§1)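 Five-point cytotoxicity, 48 h drug exposure at 37 C, 5% CO2, on cells seeded 16 h beforehand. ATP content read by ATPlite luminescence.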

[7] = target: Cytochrome P450 2D6 (Homo sapiens) (UniProt P10635); test: Cytochrome P450 family 2 subfamily D member 6 (CYP2D6) small molecule antagonists: luciferase biochemical (cell-free) qHTS assay (AID 1645840; active = well fitted curve in the direction sought with a large enough effect in the repeat runs; an effect the other way counts as inactive or inconclusive; note: potency is the fitted concentration of half-maximal effect; nearly all actives have a fitted effect of over 55% in size)
Sequence of Cytochrome P450 2D6 (Homo sapiens) (P10635 whole entry, looked up): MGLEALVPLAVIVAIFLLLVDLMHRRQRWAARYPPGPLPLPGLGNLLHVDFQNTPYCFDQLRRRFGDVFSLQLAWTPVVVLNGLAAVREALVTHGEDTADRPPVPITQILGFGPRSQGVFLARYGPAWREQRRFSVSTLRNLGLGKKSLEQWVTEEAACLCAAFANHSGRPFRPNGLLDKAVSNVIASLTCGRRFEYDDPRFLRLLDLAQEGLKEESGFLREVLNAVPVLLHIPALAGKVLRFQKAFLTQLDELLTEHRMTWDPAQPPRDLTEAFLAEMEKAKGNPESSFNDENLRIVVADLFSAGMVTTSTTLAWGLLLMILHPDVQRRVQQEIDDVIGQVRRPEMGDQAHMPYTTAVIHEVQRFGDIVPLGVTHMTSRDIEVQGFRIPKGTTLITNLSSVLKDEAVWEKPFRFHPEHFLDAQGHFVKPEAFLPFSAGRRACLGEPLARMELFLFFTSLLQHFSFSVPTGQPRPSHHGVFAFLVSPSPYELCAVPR
Outline: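 P450-Glo luminescent screen: recombinant CYP2D6 enzyme–proluciferin substrate mix preincubated with compound 10 min at room temperature, then NADPH regeneration added for 1 h at room temperature. Detection reagent added for 20 min; luciferin light read as relative luminescence units.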

[8] = target: Cytochrome P450 2C9 (Homo sapiens) (UniProt P11712); test: Cytochrome P450 family 2 subfamily C member 9 (CYP2C9) small molecule antagonists: luciferase biochemical (cell-free) qHTS assay (AID 1645842; active = well fitted curve in the direction sought with a large enough effect in the repeat runs; an effect the other way counts as inactive or inconclusive)
Sequence of Cytochrome P450 2C9 (Homo sapiens) (P11712 whole entry, looked up): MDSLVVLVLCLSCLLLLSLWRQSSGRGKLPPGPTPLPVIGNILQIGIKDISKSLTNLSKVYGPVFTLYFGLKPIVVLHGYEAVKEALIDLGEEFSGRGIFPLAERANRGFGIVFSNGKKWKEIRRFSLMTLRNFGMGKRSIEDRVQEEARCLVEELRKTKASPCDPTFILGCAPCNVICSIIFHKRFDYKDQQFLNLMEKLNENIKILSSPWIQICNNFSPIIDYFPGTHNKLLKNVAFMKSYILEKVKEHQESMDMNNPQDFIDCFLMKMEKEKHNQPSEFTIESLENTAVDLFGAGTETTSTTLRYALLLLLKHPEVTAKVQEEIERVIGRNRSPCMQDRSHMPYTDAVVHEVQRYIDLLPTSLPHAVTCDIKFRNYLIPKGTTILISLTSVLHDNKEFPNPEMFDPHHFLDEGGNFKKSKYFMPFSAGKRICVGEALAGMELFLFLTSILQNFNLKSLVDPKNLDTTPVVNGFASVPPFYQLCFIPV
Outline: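 Luminescence, after 20 min with luciferin detection reagent, reflected CYP2C9 turnover during a 1 h NADPH-driven reaction at 37C. Enzyme-substrate mix contained 0.4% bovine serum albumin and was preincubated with compound 10 min at room temperature.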

[9] = Cytotoxicity counterscreen for inhibitors of SARS-CoV-2 cell entry (AID 1645845; calls by dose curve; note: nearly all actives have a fitted effect of over 50% in size)
Outline: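 Expi293F/hACE2 cells seeded overnight; cpd pin-transferred in DMSO, 1 h preincubation, + media, 48 h 37 C 5% CO2; ATPLite 1step luminescence; normalized to cells and no cells.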

[10] = system: HaCat; test: Cytotoxic Profiling of Annotated Libraries Using Quantitative High-Throughput Screening (AID 1296008); conditions: Five cell lines viability, CellTiter-Glo ATP luminescence, 48-72 h; max response: stronger effect = lower value; note: nearly all actives have a fitted effect of over 60% in size; note: potency is the fitted concentration of half-maximal effect; for max response: % is set by controls: 0 for no effect and ±100 for the full control effect
Outline: (§2)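 Compounds were pin-transferred onto cells and incubated 48 or 72 hr at 37 degree Celsius, 95% humidity. CellTiter-Glo was added, plates sat 10 min at room temperature, then ATP-coupled luminescence was imaged as the viability read-out.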

[11] = system: KB-3-1; test: as above; conditions: Five cell lines viability, CellTiter-Glo ATP luminescence, 48-72 h; max response: stronger effect = lower value
Outline: as §2

[12] = system: CRL-7250; test: qHTS assay to identify novel small-molecules to repurpose for Merkel cell carcinoma treatment (AID 1296009); conditions: MCC and control cell lines, CellTiter-Glo viability, 72 h; series mostly up to 92 µM; note: nearly all actives have a fitted effect of over 60% in size
Outline: (§3)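 qHTS format: cells treated with library compounds in DMSO across 8 (NPC) or 11 (MIPE) concentrations. Readout after 72 hr at 37 degree celsius was CellTiter-Glo luminescence.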

[13] = system: HACAT; test: as above; conditions: MCC and control cell lines, CellTiter-Glo viability, 72 h; at 44.8 µM (top of the series) unless noted
Outline: as §3

[14] = system: SKOV3; test: Primary qHTS to identify gynecologic anti-cancer compounds using libraries of approved drugs and bioactive compounds (AID 1345084); conditions: Gynecologic cancer cell panel viability, ATPlite luminescence, 48 h; series mostly up to 57.5 µM; note: nearly all actives have a fitted effect of over 55% in size; note: potency is the fitted concentration of half-maximal effect
Outline: as §1

[15] = qHTS drug screen for cell cycle checkpoint inhibitors in PARPi-resistant BRCA-mutant ovarian cancer cell lines. (AID 1963452; calls by dose curve); conditions: PEO1/OlaR viability, CellTiter-Glo luminescence, 96 h, stronger effect = lower value
Outline: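 PEO1, PEO4 and PEO1/OlaR ovarian cancer cells, 600 per well, exposed 96 h at 37C to a dilution series. Viability read by CellTiter-Glo luminescence, normalized to DMSO and empty wells; activity summarized as Z-AUC.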

COc1cc(O)c2c(c1)CCC[C@@H](O)[C@H](O)C(=O)/C=C\C[C@H](C)OC2=O
active: Potency [1] 14.3 µM | Potency [4] 4.5 µM
inactive: Potency [2] | Potency [3] | Potency [5] | Potency [6]

CN1CCC2=C(C1)c1ccccc1Cc1ccccc12
inactive: Potency [1] | Potency [2] | Potency [8] | Potency [9] | Potency [5] | outcome [10] | max response [11] -19% | Potency [12] | outcome [13] | Potency [6] | Potency [14]
active: Potency [7] 0.477 µM

Cc1c(N[C@@H](c2nnc(-c3ccc(C#N)cc3)o2)[C@H](C)O)ccc(C#N)c1Cl
inactive: Potency [1] | Potency [3] | Potency [5] | max response [10] -11% | max response [11] -17.4% | Potency [12] | Potency [6] | Potency [14]

CN1C(=O)N(c2ccc(C#N)c(C(F)(F)F)c2)C(=O)[C@@]1(CO)c1ccccc1
inactive: Potency [1] | Potency [2] | Potency [3] | Potency [4] | max response [10] 0.274% | max response [11] 2.44% | Potency [12] | Potency [6] | Potency [14]

C[C@]12CC[C@H](O)C[C@@]1(O)CC[C@@H]1[C@@H]2CC[C@]2(C)[C@@H](c3ccc(=O)oc3)CC[C@]12O
inactive: Potency [2] | Potency [3] | Potency [14]
active: Potency [1] 0.0184 µM

COC(=O)C12C(=O)C(C)(O)C(=O)C1(C)C(C)=CC1C34CCC(OC3=O)C(C)(C)C4CCC12C (stereo not drawn)
inactive: Potency [2] | Potency [4] | Potency [5] | max response [11] -12.2% | Potency [14]

C[C@]12CC[C@H](O)C[C@@H]1CC[C@@H]1[C@@H]2CC[C@]2(C)[C@@H](C3=CC(=O)OC3)CC[C@]12O
active: Potency [1] 11.4 µM | Potency [4] 4.5 µM
inactive: Potency [2] | Potency [3] | Potency [5]

CCCCCCC1C(=O)O[C@H](C)[C@H](NC(=O)c2cccc(NC=O)c2O)C(=O)O[C@@H](C)[C@@H]1OC(=O)CC(C)C (stereo partly drawn)
active: Potency [2] 6.31 µM | Potency [14] 0.794 µM

C=C(C)C(=O)O[C@H]1[C@@H]2[C@H](C)C(=O)O[C@@H]2C[C@@H](C)[C@@H]2C=CC(=O)[C@]21C
inactive: Potency [2] | Potency [3] | Potency [5] | Potency [6]
active: Potency [1] 3.6 µM | Potency [4] 1.79 µM | Potency [11] 3.21 µM

COc1cc(C(=O)N2CC[C@@H](O)[C@@H](N)C2)cc2nc(-c3cc4ccccc4n3CC3CC3)n(C)c12
0.456: Z-AUC ([15]; measured here: PEO4 Z-AUC)
active: Potency [4] 18.6 µM
inactive: Potency [9] | Potency [5] | Z-AUC [15] 0.124
1.05: Z-AUC ([15]; measured here: PEO1 parental Z-AUC)

COC1CCCC(C)OC(=O)Cc2cc(O)cc(O)c2C(=O)C1 (stereo not drawn)
inactive: Potency [2] | Potency [3] | Potency [5]
active: Potency [1] 4.04 µM | Potency [4] 3.19 µM | Potency [11] 4.04 µM

CC(C)[C@H]1OC(=O)[C@H](Cc2ccccc2)N(C)C(=O)[C@@H](C(C)C)OC(=O)[C@H](Cc2ccccc2)N(C)C(=O)[C@@H](C(C)C)OC(=O)[C@H](Cc2ccccc2)N(C)C1=O
active: Potency [1] 4.85 µM | Potency [4] 4.83 µM
inactive: Potency [3]
